Test results: PubChem BioAssay (NCATS)
“And” between values parts separate entries of the source, which are not always exact repeats. Equal entries are not always repeated. Results filed as inconclusive are left out. The source made the active and inactive calls. Unless noted, calls follow the shape of the dose curve; as a rule, active = well fitted curve in the direction sought with a large enough effect; inconclusive = small, poorly fitted or top-dose-only effect, or another doubt; inactive = no such curve, though single readings can be large; an effect the other way counts as inactive or inconclusive.

Assays:
[1] = Cell Viability - BJ (AID 421; calls by dose curve;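 also: potency is read from the fitted curve at half-maximal effect; cells exposed to compound for 40 hours at 37 °C before readout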); settings: BJ fibroblast viability, qHTS
In short: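 Normal human BJ foreskin fibroblasts, 1500/well in complete medium, treated 40 hr at 37 °C. Cellular ATP by CellTiter-Glo luminescence; normalized to DMSO and 100 uM tamoxifen, AC50 from Hill fit.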

[2] = Cell Viability - Jurkat (AID 426;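 active = dose-dependent loss of cell ATP signal giving a full or clear fitted curve, ranked by lower potency value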; also: potency is read from the fitted curve at half-maximal effect); settings: qHTS
In short: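 Luminescent ATP read-out (CellTiter-Glo, 20 min at room temperature) after 40 hr compound exposure at 37 °C of Jurkat E6-1 cells, 5000/well. Decreased ATP taken as cytotoxicity; AC50 from standard Hill equation.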

[3] = Cell Viability - Hek293 (AID 427;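 active = compounds whose dose-response curve shows a full or clear partial loss of cell viability, called from curve shape rather than a numeric limit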;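 also: potency is read from the fitted curve at half-maximal effect; cells exposed to compound for 40 hours at 37 °C before reading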); settings: qHTS
In short: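 HEK293 cells in complete medium were exposed to compound for 40 hr at 37 °C, then cellular ATP was read by CellTiter-Glo luminescence. Data were normalized to DMSO (basal) and 100 uM tamoxifen (100% inhibition), and AC50 came from Hill fits.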

[4] = Cell Viability - HepG2 (AID 433; calls by dose curve;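 also: potency is read from the fitted curve at half-maximal effect; potency for ATP loss meaning cytotoxicity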); settings: qHTS
In short: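 Cytotoxicity read as ATP loss (CellTiter-Glo luminescence) after 40 hr compound exposure of HepG2, 1500 cells/well, 37 °C. AC50 by Hill equation; 0% set by DMSO, 100% inhibition by 100 uM tamoxifen.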

[5] = Cell Viability - MRC5 (AID 434; calls by dose curve;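 also: potency is read from the fitted curve at half-maximal effect; potency reflects cytotoxicity seen as loss of intracellular ATP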); settings: MRC5 lung fibroblast viability, qHTS
In short: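 Decrease in intracellular ATP, quantified by luciferase light output, reflects compound toxicity toward MRC5 cells exposed for 40 hr in complete culture medium. Concentration-response curves, scaled between DMSO and 100 uM tamoxifen, gave AC50 values.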

[6] = Cell Viability - SK-N-SH (AID 435; calls by dose curve; also: potency is read from the fitted curve at half-maximal effect); settings: SK-N-SH neuroblastoma cell viability qHTS
In short: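 qHTS cytotoxicity: CellTiter-Glo ATP luminescence after 40 h compound exposure of human neuroblastoma SK-N-SH cells at 37 °C. AC50 derived by Hill-equation fitting, with DMSO as basal and 100 uM tamoxifen as full inhibition.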

[7] = Cellular Toxicity (caspase-3) HepG2 (AID 654); settings: HepG2 caspase-3 activation, luminescence, 0% = DMSO only, 100% = tamoxifen; series mostly up to 92.2 µM;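 also: cells exposed to compound for 16 hours before reading; 0% = DMSO alone and 100% = caspase signal from 100 µM tamoxifen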
In short: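 Luminescent Caspase-Glo 3/7 readout after 16 hr compound exposure of human hepatocellular carcinoma HepG2 cells at 37 °C; qHTS concentration-response, normalized DMSO = 0%, 100 uM tamoxifen = 100%; AC50 by standard Hill equation.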

[8] = Cellular Toxicity (caspase-3) BJ (AID 658); settings: BJ fibroblasts, luminescence, normalized: DMSO 0%, staurosporine 100%; series mostly up to 91.7 µM
In short: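 Plated BJ cells (1000/well) rested 5 hr, received compound for 16 hr at 37 °C, then Caspase-Glo 3/7 reagent for 1 hr at room temperature before luminescence reading.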

[9] = Cellular Toxicity (caspase-3) MRC-5 (AID 659); settings: MRC-5 cells, luminescence, normalized: DMSO 0%, 10 µM staurosporine 100%; series mostly up to 91.7 µM
In short: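 Apoptosis readout in MRC-5 cells: luciferase light generated after caspase 3/7 cleaves a peptide-aminoluciferin substrate, measured post 16 hr compound incubation at 37 °C.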

[10] = Cellular Toxicity (caspase-3) Hek293 (AID 664); settings: HEK293 caspase-3 activation, DMSO = 0%, 100 µM tamoxifen = 100%; at 92.2 µM (top of the series);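 also: cells exposed to compound for 16 h at 37 °C before readout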
In short: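 Luminescent Caspase-Glo 3/7 readout (aminoluciferin release) in HEK293 cells after 16 h compound treatment, 37 °C. Normalization: DMSO = basal, 100 uM tamoxifen = 100% stimulation. Concentration-response fitted with standard Hill equation for AC50.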

[11] = Cellular Toxicity (caspase-3) N2a (AID 665); settings: N2a cells, luminescence, normalized: DMSO 0%, 10 µM staurosporine 100%; series mostly up to 92.2 µM;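 also: compound exposure lasted 16 h at 37 °C before readout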
In short: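 Luminescent Caspase-Glo 3/7 readout in N2a mouse neuroblastoma cells after 16 h compound exposure at 37 °C. Signal scaled to DMSO (basal) and 10 uM staurosporine (100%). Concentration-response fitted with Hill equation for AC50.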

[12] = Cellular Toxicity (caspase-3) NIH 3T3 (AID 666); settings: NIH 3T3 caspase-3 activation, apoptosis/toxicity; series mostly up to 92.2 µM;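 also: 0% = DMSO basal and 100% = 100 µM tamoxifen stimulation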
In short: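 NIH 3T3, 1000 cells/well, 5 hr settle then 16 hr compound at 37°C; Caspase-Glo 3/7, 20 min RT, luminescence. DMSO = basal, 100 uM tamoxifen = 100%. Hill-equation AC50, qHTS.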

[13] = MultiTox-Fluor Cytotoxicity Assay - LYMP1-001 - Dead Cells (AID 946); settings: LYMP1-001 lymphoblastoid cells, dead-cell protease fluorescence; series mostly up to 92.2 µM;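 also: 0% = DMSO and 100% = tetraoctylammonium bromide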
In short: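 LYMP1-001 lymphoblastoid cells (2500/well) treated 16 h at 37 C. Dead-cell protease cleavage of bis-AAF-R110 read at Ex/Em 485/520. Normalized to DMSO and 15 uM tetraoctylammonium bromide; AC50 from Hill fits.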

[14] = MultiTox-Fluor Cytotoxicity Assay - LYMP1-002 - Live Cells (AID 955); settings: LYMP1-002 lymphoblastoid live-cell protease fluorescence viability; series mostly up to 46.1 µM; also: % is scaled to controls: 0 for no effect and ±100 for the full control effect
In short: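 LYMP1-002 lymphoblastoid cells; 2500 cells/well; 16 hr compound exposure, 37 C; MultiTox-Fluor reagent 60 min RT; live-cell fluorescence Ex/Em=405/510; qHTS concentration-response, Hill-equation AC50; tetraoctylammonium bromide positive control.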

[15] = MultiTox-Fluor Cytotoxicity Assay - LYMP1-003 - Dead Cells (AID 961); settings: LYMP1-003 lymphoblastoid cells, dead-cell protease fluorescence; series mostly up to 92.2 µM;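 also: 0% = DMSO and 100% = tetraoctylammonium bromide; nearly all actives have a fitted effect of over 70% in size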
In short: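 LYMP1-003 human lymphoblastoid cells (2500/well) exposed to compound 16 h at 37 C in complete medium; dead-cell protease read with bis-AAF-R110 fluorescence (Ex/Em 485/520) after 60 min at room temperature. Normalized to DMSO and 15 uM tetraoctylammonium bromide; AC50 from Hill fit.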

[16] = Cell Viability - LYMP2-008 (AID 980); settings: LYMP2-008 lymphoblastoid cell viability, qHTS; series mostly up to 92.2 µM; also: % is scaled to controls: 0 for no effect and ±100 for the full control effect; nearly all actives have a fitted effect of over 60% in size
In short: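 Luminescent ATP read-out (CellTiter-Glo, 30 min RT) after 24 hr compound exposure at 37 C of human lymphoblastoid cells in complete medium. Decrease in ATP taken as cytotoxicity; AC50 derived by standard Hill fit of qHTS concentration-response data.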

[17] = Cell Viability - LYMP1-002 - Assay at 24 hr (AID 993); settings: LYMP1-002 lymphoblastoid cells viability; series mostly up to 92.2 µM; also: % is scaled to controls: 0 for no effect and ±100 for the full control effect
In short: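 CellTiter-Glo luminescence (intracellular ATP) after 24 h compound exposure, 37 C, in LYMP1-002 human lymphoblastoid cells; decreased ATP taken as cytotoxicity. AC50 from standard Hill fit of concentration-response curves.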

[18] = qHTS Assay for Identification of Small Molecule Inducers of Hypoxia Response (AID 2120; active = well fitted curve in the direction sought with a large enough effect in the signal ratio, with a control signal flat, not every such curve was filed as active; the % refers to the signal ratio; also: 0% is about no effect); settings: hypoxia response reporter cells, beta-lactamase ratio readout; series mostly up to 104 µM
In short: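 Read-out: CCF4 FRET emission ratio 460nm/530nm (excitation 405nm), converted to %Activity, with AC50 fitted across a compound titration. ME-180 cells carried an HRE-driven beta-lactamase reporter; compound exposure 17 h, 37 degrees C.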

[19] = biological target: Peroxisome proliferator-activated receptor alpha (Homo sapiens) (UniProt Q07869); experiment: qHTS assay for small molecule agonists of the peroxisome proliferator-activated receptor alpha (PPARalpha) signaling pathway (AID 651778); settings: PathHunter PPARalpha complementation, chemiluminescence, 6 h; active compounds read high; also: % of control where 0% means no effect
Sequence of Peroxisome proliferator-activated receptor alpha (Homo sapiens) (Q07869 whole entry, looked up): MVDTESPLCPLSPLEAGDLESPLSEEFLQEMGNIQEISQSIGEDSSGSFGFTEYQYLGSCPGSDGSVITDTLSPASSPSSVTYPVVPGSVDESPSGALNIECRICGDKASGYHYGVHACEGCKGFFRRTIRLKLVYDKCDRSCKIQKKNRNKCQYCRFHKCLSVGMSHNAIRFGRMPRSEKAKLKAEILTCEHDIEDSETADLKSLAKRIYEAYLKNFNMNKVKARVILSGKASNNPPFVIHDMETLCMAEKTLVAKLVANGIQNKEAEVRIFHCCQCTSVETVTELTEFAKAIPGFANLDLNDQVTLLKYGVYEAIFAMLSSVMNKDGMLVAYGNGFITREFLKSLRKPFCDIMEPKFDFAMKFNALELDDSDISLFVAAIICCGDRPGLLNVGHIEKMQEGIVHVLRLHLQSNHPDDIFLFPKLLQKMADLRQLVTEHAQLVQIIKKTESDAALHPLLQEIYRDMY
In short: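 Cells plated at 2,000/well and held overnight at 37 C, 5% CO2, then compound added by pin tool for 6 hr; after PathHunter detection reagent and 60 min at room temperature, chemiluminescence from enzyme complementation was read.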

[20] = qHTS assay for cell viability of the p53RE-bla HCT-116 cell line (AID 743292); settings: p53RE-bla HCT-116 viability, ATP luminescence, 16 h; series mostly up to 95 µM; also: % is scaled to controls: 0 for no effect and ±100 for the full control effect; nearly all actives have a fitted effect of over 55% in size
In short: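 Quantitative high-throughput format: compounds in DMSO were pinned onto p53RE-bla HCT-116 cells (4,000/well) and incubated 16 h at 37 C. Total intracellular ATP, read by CellTiter-Glo luminescence, reflects viable cell number.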

CC(C)OC(=O)Cc1ccccc1
inactive: Potency [1] > 92 µM | Potency [2] > 92 µM | Potency [3] > 92 µM | Potency [4] > 92 µM | Potency [5] > 92 µM | Potency [6] > 92 µM | outcome [7] | outcome [8] | outcome [9] | caspase-3 activation [10] 0.719% | outcome [11] | Potency [12] | outcome [13] | outcome [14] | Potency [15] | Potency [16] | Potency [17] | Potency [18] | max response [19] 0.38% | Potency [20]

Nc1cc(Cl)cc(Cl)c1
inactive: Potency [1] > 92 µM | Potency [2] > 92 µM | Potency [3] > 92 µM | Potency [4] > 92 µM | Potency [5] > 92 µM | Potency [6] > 92 µM | outcome [7] | outcome [8] | outcome [9] | caspase-3 activation [10] 1.09% | outcome [11] | Potency [12] | outcome [13] | outcome [14] | Potency [15] | Potency [16] | Potency [17] | Potency [18] | max response [19] 0.393% | Potency [20]

CCC#N
inactive: Potency [1] > 92 µM | Potency [2] > 92 µM | Potency [3] > 92 µM | Potency [4] > 92 µM | Potency [5] > 92 µM | Potency [6] > 92 µM | outcome [7] | outcome [8] | outcome [9] | caspase-3 activation [10] -0.76% | outcome [11] | Potency [12] | outcome [13] | outcome [14] | Potency [15] | Potency [16] | Potency [17] | Potency [18] | max response [19] -3.95% | Potency [20]

Nc1ccc(Cc2ccc(N)cc2)cc1
inactive: Potency [1] > 92 µM | Potency [2] > 92 µM | Potency [3] > 92 µM | Potency [4] > 92 µM | Potency [5] > 92 µM | Potency [6] > 92 µM | outcome [7] | outcome [8] | outcome [9] | caspase-3 activation [10] 0.697% | outcome [11] | Potency [12] | outcome [13] | outcome [14] | Potency [15] | Potency [16] | Potency [17] | Potency [18] | max response [19] -4.91% and -1.61% | Potency [20]

CCBr
inactive: Potency [1] > 92 µM | Potency [2] > 92 µM | Potency [3] > 92 µM | Potency [4] > 92 µM | Potency [5] > 92 µM | Potency [6] > 92 µM | outcome [7] | outcome [8] | outcome [9] | caspase-3 activation [10] 2.63% | outcome [11] | Potency [12] | outcome [13] | outcome [14] | Potency [15] | Potency [16] | Potency [17] | Potency [18] | max response [19] -2.39% | Potency [20]

BrCCc1ccccc1
inactive: Potency [1] > 92 µM | Potency [2] > 92 µM | Potency [3] > 92 µM | Potency [4] > 92 µM | Potency [5] > 92 µM | Potency [6] > 92 µM | outcome [7] | outcome [8] | outcome [9] | caspase-3 activation [10] 0.126% | outcome [11] | Potency [12] | outcome [13] | outcome [14] | Potency [15] | Potency [16] | Potency [17] | Potency [18] | max response [19] -3.08% | Potency [20]

ClCC(Br)CBr (stereo not given)
inactive: Potency [1] > 92 µM | Potency [2] > 92 µM | Potency [3] > 92 µM | Potency [4] > 92 µM | Potency [5] > 92 µM | Potency [6] > 92 µM | outcome [7] | outcome [8] | outcome [9] | caspase-3 activation [10] 0.439% | outcome [11] | Potency [12] | outcome [13] | outcome [14] | Potency [15] | Potency [16] | Potency [17] | Potency [18] | max response [19] -1.61% | Potency [20]

Cc1ccc(N)c(C)c1
inactive: Potency [1] > 92 µM | Potency [2] > 92 µM | Potency [3] > 92 µM | Potency [4] > 92 µM | Potency [5] > 92 µM | Potency [6] > 92 µM | outcome [7] | outcome [8] | outcome [9] | caspase-3 activation [10] 1.54% | outcome [11] | Potency [12] | outcome [13] | outcome [14] | Potency [15] | Potency [16] | Potency [17] | Potency [18] | max response [19] -4.17% | Potency [20]

[O-][Cl+2]([O-])O
inactive: Potency [1] > 92 µM | Potency [2] > 92 µM | Potency [3] > 92 µM | Potency [4] > 92 µM | Potency [5] > 92 µM | Potency [6] > 92 µM | outcome [7] | outcome [8] | outcome [9] | caspase-3 activation [10] -0.13% | outcome [11] | Potency [12] | outcome [13] | outcome [14] | Potency [15] | Potency [16] | Potency [17] | Potency [18] | max response [19] -2.92% | Potency [20]

Clc1ccc(C(Cl)(Cl)Cl)c(Cl)c1
inactive: Potency [1] > 92 µM | Potency [2] > 92 µM | Potency [3] > 92 µM | Potency [4] > 92 µM | Potency [5] > 92 µM | Potency [6] > 92 µM | outcome [7] | outcome [8] | outcome [9] | caspase-3 activation [10] 0.186% | outcome [11] | Potency [12] | outcome [13] | outcome [14] | Potency [15] | Potency [16] | Potency [17] | Potency [18] | max response [19] -0.345% | Potency [20]

CC(Cl)CCl (stereo not given)
inactive: Potency [1] > 92 µM | Potency [2] > 92 µM | Potency [3] > 92 µM | Potency [4] > 92 µM | Potency [5] > 92 µM | Potency [6] > 92 µM | outcome [7] | outcome [8] | outcome [9] | caspase-3 activation [10] -1.21% | outcome [11] | Potency [12] | outcome [13] | outcome [14] | Potency [15] | Potency [16] | Potency [17] | Potency [18] | max response [19] -4.11% | Potency [20]
